Source: the supplement of paper PMC9446081
About 220 (0.56%) of roughly 39,000 compounds showed activity. The list comes from a sample in which actives are over-represented; it also holds similar structures and randomly drawn compounds. A number with no mark means an inactive call.

System: Escherichia coli K-12 BW25113
Assay: relative growth (OD600 normalised to plate interquartile mean) (fraction); higher = less growth inhibition, active = 0.2 or less
Settings: 50 µM; LB; incubation time: overnight (16-24 h)
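Further: Wild-type cells incubated without shaking, value is the mean of two biological replicates.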

SMILES	relative growth
C[C@@H]1CN([C@@H](C)CO)C(=O)c2cc(-c3ccc(C(=O)N(C)C)cc3)cnc2O[C@H]1CN(C)C(=O)c1cccnc1	1.03
Cc1cccc(NC(=O)Nc2ccc3c(c2)C(=O)N(C)[C@@H]2CC[C@@H](CC(=O)NCc4ccccc4Cl)O[C@@H]2CO3)c1	0.998
CCC1OC(=O)C(C)C(OC2CC(C)(OC)C(O)C(C)O2)C(C)C(OC2OC(C)CC(N(C)C)C2O)C(C)(O)CC(C)CN(C)C(C)C(O)C1(C)O (configuration not stated)	0.0435 (active)
CO[C@@]1(NC(=O)[C@@H](C(=O)O)c2ccc(O)cc2)C(=O)N2C(C(=O)O)=C(CSc3nnnn3C)CO[C@@H]21	0.983
O=C([O-])C1=C(CSc2nnnn2CS(=O)(=O)[O-])CSC2C(NC(=O)C(O)c3ccccc3)C(=O)N12.[Na+].[Na+] (configuration not stated)	0.044 (active)
Cc1ccc(S(=O)(=O)N(C)C[C@H]2Oc3cc(C#Cc4ccncc4)ccc3S(=O)(=O)N([C@@H](C)CO)C[C@H]2C)cc1	1.04
CCOC(=O)/C(=N/O)c1csc(N)n1	0.997
CC[C@H]1OC(=O)[C@H](C)[C@@H](O[C@H]2C[C@@](C)(OC)[C@@H](O)[C@H](C)O2)[C@@H](C)[C@@H](O[C@H]2O[C@H](C)C[C@H](N(C)C)[C@H]2O)[C@](C)(O)C[C@@H](C)C(=O)[C@H](C)[C@@H](O)[C@]1(C)O	0.375
O=C(NN=Cc1ccc([N+](=O)[O-])o1)c1ccc(O)cc1	0.973
COC1=C(OC)C(=O)C(CCCCCCCCCCO)=C(C)C1=O	1.05
C[C@H]1CN([C@@H](C)CO)S(=O)(=O)c2ccc(Br)cc2O[C@@H]1CN(C)C(=O)c1cccnc1	0.972
O=C(C[C@H]1C[C@H]2c3cc(NS(=O)(=O)c4ccc(F)cc4)ccc3O[C@H]2[C@H](CO)O1)NC1CCCC1	0.974
CC1=C(/C=C/C(C)=C/C=C/C(C)=C/C(=O)O)C(C)(C)CCC1	0.987
O=C(O)c1cn(C2CC2)c2cc(N3CCC(O)(COc4ccc(N5C[C@H](CO)OC5=O)cc4F)CC3)c(F)cc2c1=O	0.111 (active)
C[C@@H]1CN([C@@H](C)CO)S(=O)(=O)c2ccc(Br)cc2O[C@@H]1CN(C)S(=O)(=O)c1ccc(F)cc1	1.04
COC(=O)N/N=C/c1c[n+]([O-])c2ccccc2[n+]1[O-]	0.0462 (active)
C[C@H]1CN([C@@H](C)CO)C(=O)Cc2cc(NC(=O)Cc3ccccc3)ccc2O[C@@H]1CN(C)S(=O)(=O)c1ccccc1	0.993
NCC[C@H](O)C(=O)N[C@@H]1C[C@H](N)[C@@H](O[C@H]2O[C@H](CN)[C@@H](O)[C@H](O)[C@H]2O)[C@H](O)[C@H]1O[C@H]1O[C@H](CO)[C@@H](O)[C@H](N)[C@H]1O	0.0379 (active)
CO[C@@H]1CN(C)C(=O)c2ccc(NS(C)(=O)=O)cc2OC[C@H](C)N(S(C)(=O)=O)C[C@H]1C	0.991
Nc1ncn(C2OC(CO)C(O)C2O)c(=O)n1 (configuration not stated)	0.05 (active)
C[C@@H]1CN([C@H](C)CO)S(=O)(=O)c2ccc(-c3cncnc3)cc2O[C@H]1CN(C)C(=O)Cc1cccnc1	0.98

SMILES	relative growth
C[C@@H](O)[C@H]1C(=O)N2C(C(=O)O)=C(SCCNC=N)C[C@H]12	1.01
CNC[C@H]1Oc2ccc(NC(=O)CCN3CCOCC3)cc2CC(=O)N([C@@H](C)CO)C[C@@H]1C	0.977
Cn1cc(S(=O)(=O)N2CCN(c3ccc(F)cc3)CC2)c(=O)n(C)c1=O	1.01
CO[C@@]12[C@H](COC(N)=O)C3=C(C(=O)C(C)=C(N)C3=O)N1C[C@@H]1N[C@@H]12	1.01
Nc1ncn([C@@H]2C[C@H](O)[C@@H](CO)O2)c(=O)n1	0.907
C[C@@H]1CN([C@H](C)CO)C(=O)c2cccc(NS(C)(=O)=O)c2O[C@H]1CN(C)C(=O)NC1CCCCC1	1.01
CN(C)c1cc(NC(=O)CNC(C)(C)C)c(O)c2c1CC1CC3C(N(C)C)C(O)=C(C(N)=O)C(=O)C3(O)C(O)=C1C2=O (configuration not stated)	1.06
COc1ccc(S(=O)(=O)Nc2ccc3c(c2)C(=O)N([C@@H](C)CO)C[C@H](C)[C@H](CN(C)S(=O)(=O)c2ccc(F)cc2)O3)cc1	1
CN1CCN(C(=O)C[C@@H]2CC[C@H]3[C@@H](COC[C@@H](O)CN3Cc3ccc4c(c3)OCO4)O2)CC1	0.988
O=C(NO)c1cn(-c2cccc(C(=O)N3CCC4(CC3)C(=O)NCN4c3ccccc3)c2)nn1	0.0368 (active)
C[C@H](CO)N1C[C@H](C)[C@H](CN(C)C(=O)Nc2ccc(F)cc2)Oc2ncc(Br)cc2C1=O	0.974
CO[C@@]12[C@@H]3N[C@@H]3CN1C1=C(C(=O)C(N)=C(C)C1=O)[C@@H]2COC(N)=O	0.0651 (active)
CC1CCc2cc(F)cc3c(=O)c(C(=O)O)cn1c23 (configuration not stated)	0.0455 (active)
C[C@@H]1CN([C@H](C)CO)S(=O)(=O)c2ccc(-c3cccc(C#N)c3)cc2O[C@@H]1CN(C)C(=O)c1cccnc1	1.01
COc1ccc(S(=O)(=O)N(C)C[C@H]2Oc3c(NS(=O)(=O)c4c(C)noc4C)cccc3C(=O)N([C@H](C)CO)C[C@H]2C)cc1	0.997
O=C(C[C@@H]1CC[C@@H]2[C@H](COC[C@H](O)CN2S(=O)(=O)c2ccccc2)O1)NCc1ccc2c(c1)OCO2	0.99
CCCCCCCCCCCCCCCCOP(=O)([O-])OCC[N+](C)(C)C	1
Cc1noc(C)c1S(=O)(=O)Nc1ccc2c(c1)C(=O)N([C@@H](C)CO)C[C@@H](C)[C@@H](CN(C)S(=O)(=O)c1cccs1)O2	1.01
COCCNC(=O)C[C@H]1CC[C@H]2[C@@H](COC[C@@H](O)CN2C(=O)Nc2ccccc2OC)O1	0.949
CCn1cc(C(=O)O)c(=O)c2ccc(C)nc21	1.02
C[C@@H]1CN([C@@H](C)CO)C(=O)c2cccc(NC(=O)Nc3ccc(F)cc3)c2O[C@H]1CN(C)S(=O)(=O)c1cn(C)cn1	0.984

SMILES	relative growth
O=C(C[C@@H]1CC[C@@H]2[C@H](COC[C@@H](O)CN2S(=O)(=O)c2cccc(Cl)c2)O1)N1CCOCC1	1.01
CO/N=C(\C(=O)N[C@@H]1C(=O)N2C(C(=O)O)=C(CSC(=O)c3ccco3)CS[C@H]12)c1csc(N)n1	0.0342 (active)
C[C@@H]1CN([C@@H](C)CO)C(=O)Cc2cc(NS(=O)(=O)c3ccc(F)cc3)ccc2O[C@@H]1CN(C)S(C)(=O)=O	1
O=C(Nc1cc(Cl)cc(Cl)c1O)c1c(O)c(Cl)cc(Cl)c1Cl	0.565
C[C@@H]1CCCCO[C@@H](CN(C)C(=O)C2CCCCC2)[C@H](C)CN([C@@H](C)CO)C(=O)c2cc(NS(=O)(=O)c3ccccc3)ccc2O1	1.02
C[C@H](CO)N1C[C@H](C)[C@H](CN(C)Cc2ccc3c(c2)OCO3)OCCCC[C@H](C)Oc2ccc(NS(=O)(=O)c3ccc(F)cc3)cc2C1=O	0.995
COc1ccc(S(=O)(=O)N(C)C[C@@H]2OCCCC[C@@H](C)Oc3ccc(NC(=O)Nc4cccc5ccccc45)cc3C(=O)N([C@H](C)CO)C[C@@H]2C)cc1	1.03
C=C1C(=O)O[C@@H]2/C=C(\CO[C@@H]3O[C@H](CO)[C@@H](O)[C@H](O)[C@H]3O)CC/C=C3\C[C@H](OC3=O)[C@@H]12	0.997
C[C@H]1CN([C@@H](C)CO)C(=O)c2cc(NC(=O)Nc3ccc(F)cc3)ccc2O[C@H]1CN(C)S(C)(=O)=O	1.02
CNC[C@@H]1Oc2cc(C#CCN(C)C)ccc2S(=O)(=O)N([C@@H](C)CO)C[C@H]1C	0.981
CON=C(C(=O)N[C@@H]1C(=O)N2C(C(=O)OCOC(=O)C(C)(C)C)=C(C=Cc3scnc3C)CS[C@H]12)c1csc(N)n1	0.0386 (active)
COc1ccc(S(=O)(=O)N(C)C[C@H]2Oc3cc(C#CC4CCCC4)ccc3S(=O)(=O)N([C@@H](C)CO)C[C@H]2C)cc1	1.04
CC[C@@H](C)[C@H]1O[C@@]2(CC[C@@H]1C)C[C@H]1C[C@@H](CC=C(C)[C@@H](O[C@H]3C[C@@H](OC)[C@@H](O[C@H]4C[C@@H](OC)[C@@H](O)[C@@H](C)O4)[C@@H](C)O3)[C@@H](C)C=CC=C3CO[C@H]4[C@@H](O)C(C)=C[C@@H](C(=O)O1)[C@]34O)O2.CO[C@H]1C[C@@H](O[C@@H]2[C@@H](OC)C[C@@H](O[C@@H]3C(C)=CC[C@@H]4C[C@@H](C[C@@]5(CC[C@@H](C)[C@H](C(C)C)O5)O4)OC(=O)[C@@H]4C=C(C)[C@H](O)[C@@H]5OCC(=CC=C[C@@H]3C)[C@@]45O)O[C@@H]2C)O[C@@H](C)[C@@H]1O	1
C[C@H](CO)N1C[C@H](C)[C@H](CN(C)C(=O)Nc2ccc(C(F)(F)F)cc2)Oc2ccc(NC(=O)CCCCCC(=O)Nc3ccccc3N)cc2C1=O	0.925
CO[C@@H]1CN(C)C(=O)c2cc(NC(=O)c3ccc(F)cc3)ccc2OC[C@@H](C)N(C(=O)CN(C)C)C[C@H]1C	0.988
C[C@@H]1CN([C@@H](C)CO)S(=O)(=O)c2ccc(C#CC3CC3)cc2O[C@@H]1CN(C)C(=O)C1CCCCC1	1.01
COC12C(COC(N)=O)C3=C(C(=O)C(C)=C(N)C3=O)N1CC1NC12 (configuration not stated)	0.0503 (active)
Cc1noc(C)c1S(=O)(=O)Nc1cccc2c1O[C@H](CN(C)S(=O)(=O)c1cccs1)[C@H](C)CN([C@@H](C)CO)C2=O	1
C[C@H]1CN([C@@H](C)CO)C(=O)Cc2cc(NS(=O)(=O)c3ccccc3)ccc2O[C@@H]1CN(C)S(C)(=O)=O	0.961
O=C1CN(N=Cc2ccc(-c3ccc([N+](=O)[O-])cc3)o2)C(=O)[N-]1.[Na+]	1.06
